Test results taken from ChEMBL document CHEMBL1961873, “Compounds: GSK PKIS; Assays: Nanosyn kinase panel” (2012).

Columns and labels:
[1] = system: Tyrosine-protein kinase ABL1 (Homo sapiens), P00519 [T315I]; conditions: at 1 µM
[2] = system: Tyrosine-protein kinase ABL1 (Homo sapiens), P00519 [Y253F]; conditions: at 0.1 µM
[3] = system: Tyrosine-protein kinase ABL1 (Homo sapiens), P00519 [Y253F]; conditions: at 1 µM
[4] = target: Tyrosine-protein kinase ABL1 (Homo sapiens) (UniProt P00519); conditions: at 0.1 µM
[5] = target: Tyrosine-protein kinase ABL1 (Homo sapiens) (UniProt P00519); conditions: at 1 µM
[6] = target: ALK tyrosine kinase receptor (Homo sapiens) (UniProt Q9UM73); conditions: at 0.1 µM
[7] = target: ALK tyrosine kinase receptor (Homo sapiens) (UniProt Q9UM73); conditions: at 1 µM
[8] = target: Tyrosine-protein kinase ABL2 (Homo sapiens) (UniProt P42684); conditions: at 0.1 µM
[9] = target: Tyrosine-protein kinase ABL2 (Homo sapiens) (UniProt P42684); conditions: at 1 µM
[10] = target: Tyrosine-protein kinase receptor UFO (Homo sapiens) (UniProt P30530); conditions: at 0.1 µM
[11] = target: Tyrosine-protein kinase receptor UFO (Homo sapiens) (UniProt P30530); conditions: at 1 µM
[12] = target: Tyrosine-protein kinase Blk (Homo sapiens) (UniProt P51451); conditions: at 0.1 µM
[13] = target: Tyrosine-protein kinase Blk (Homo sapiens) (UniProt P51451); conditions: at 1 µM
[14] = target: T1, Cytoplasmic tyrosine-protein kinase BMX (Homo sapiens) (UniProt P51813); conditions: at 0.1 µM
T1 sequence (whole entry): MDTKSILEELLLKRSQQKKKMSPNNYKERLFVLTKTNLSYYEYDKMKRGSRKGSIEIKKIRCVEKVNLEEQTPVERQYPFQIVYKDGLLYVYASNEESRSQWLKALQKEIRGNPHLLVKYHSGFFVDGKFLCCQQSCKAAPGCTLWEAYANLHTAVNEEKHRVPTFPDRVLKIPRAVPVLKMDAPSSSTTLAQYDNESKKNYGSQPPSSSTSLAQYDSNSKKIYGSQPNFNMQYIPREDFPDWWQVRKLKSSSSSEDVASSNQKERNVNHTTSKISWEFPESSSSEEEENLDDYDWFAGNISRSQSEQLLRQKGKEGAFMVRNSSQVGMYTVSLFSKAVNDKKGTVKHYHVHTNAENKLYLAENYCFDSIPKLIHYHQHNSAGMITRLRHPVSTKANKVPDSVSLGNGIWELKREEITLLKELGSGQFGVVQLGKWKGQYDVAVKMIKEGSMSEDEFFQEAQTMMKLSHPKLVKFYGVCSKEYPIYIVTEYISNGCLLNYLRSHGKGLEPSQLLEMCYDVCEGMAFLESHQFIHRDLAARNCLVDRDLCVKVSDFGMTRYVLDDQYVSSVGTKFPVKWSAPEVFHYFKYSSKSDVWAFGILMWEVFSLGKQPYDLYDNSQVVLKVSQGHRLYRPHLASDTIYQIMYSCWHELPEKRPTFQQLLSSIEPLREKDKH

[15] = target: T1, Cytoplasmic tyrosine-protein kinase BMX (Homo sapiens); conditions: at 1 µM
[16] = target: Protein-tyrosine kinase 6 (Homo sapiens) (UniProt Q13882); conditions: at 0.1 µM
[17] = target: Protein-tyrosine kinase 6 (Homo sapiens) (UniProt Q13882); conditions: at 1 µM
[18] = target: Tyrosine-protein kinase BTK (Homo sapiens) (UniProt Q06187); conditions: at 0.1 µM
[19] = target: Tyrosine-protein kinase BTK (Homo sapiens) (UniProt Q06187); conditions: at 1 µM
[20] = target: Tyrosine-protein kinase CSK (Homo sapiens) (UniProt P41240); conditions: at 0.1 µM;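 further: value given is the averaged percent inhibition of CSK kinase activity, from the GSK PKIS kinase inhibitor set screening panel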
Chain of Tyrosine-protein kinase CSK (Homo sapiens) (P41240 2-450 limits assumed): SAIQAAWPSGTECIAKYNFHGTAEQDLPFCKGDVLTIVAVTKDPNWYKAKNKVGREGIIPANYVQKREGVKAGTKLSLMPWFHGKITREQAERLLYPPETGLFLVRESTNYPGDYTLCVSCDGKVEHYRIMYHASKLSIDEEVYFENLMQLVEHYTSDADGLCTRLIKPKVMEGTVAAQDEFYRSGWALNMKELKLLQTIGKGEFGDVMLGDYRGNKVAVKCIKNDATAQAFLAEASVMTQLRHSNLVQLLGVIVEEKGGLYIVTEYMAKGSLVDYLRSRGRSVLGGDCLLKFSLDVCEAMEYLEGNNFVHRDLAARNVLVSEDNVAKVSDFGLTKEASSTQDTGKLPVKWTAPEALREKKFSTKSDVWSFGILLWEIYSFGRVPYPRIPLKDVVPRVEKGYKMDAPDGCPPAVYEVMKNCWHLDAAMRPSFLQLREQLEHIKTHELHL

Chain of Tyrosine-protein kinase BTK (Homo sapiens) (Q06187 whole entry): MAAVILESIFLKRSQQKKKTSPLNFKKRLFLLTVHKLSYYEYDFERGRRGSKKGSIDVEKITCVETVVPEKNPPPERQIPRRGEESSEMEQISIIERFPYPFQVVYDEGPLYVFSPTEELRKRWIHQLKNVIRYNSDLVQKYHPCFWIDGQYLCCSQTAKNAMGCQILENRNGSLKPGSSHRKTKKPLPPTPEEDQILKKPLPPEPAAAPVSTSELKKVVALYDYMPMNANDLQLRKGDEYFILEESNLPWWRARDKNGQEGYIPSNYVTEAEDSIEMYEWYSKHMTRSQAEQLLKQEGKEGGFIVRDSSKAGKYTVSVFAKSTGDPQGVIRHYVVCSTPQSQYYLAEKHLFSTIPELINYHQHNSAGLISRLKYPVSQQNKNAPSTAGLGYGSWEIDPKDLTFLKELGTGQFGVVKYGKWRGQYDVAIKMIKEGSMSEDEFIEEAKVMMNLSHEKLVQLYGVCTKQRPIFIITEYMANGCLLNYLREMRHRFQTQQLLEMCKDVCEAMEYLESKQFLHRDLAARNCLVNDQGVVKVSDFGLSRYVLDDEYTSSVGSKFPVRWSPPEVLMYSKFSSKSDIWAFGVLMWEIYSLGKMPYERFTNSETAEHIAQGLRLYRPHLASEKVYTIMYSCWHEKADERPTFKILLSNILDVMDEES
Chain of Protein-tyrosine kinase 6 (Homo sapiens) (Q13882 whole entry, looked up): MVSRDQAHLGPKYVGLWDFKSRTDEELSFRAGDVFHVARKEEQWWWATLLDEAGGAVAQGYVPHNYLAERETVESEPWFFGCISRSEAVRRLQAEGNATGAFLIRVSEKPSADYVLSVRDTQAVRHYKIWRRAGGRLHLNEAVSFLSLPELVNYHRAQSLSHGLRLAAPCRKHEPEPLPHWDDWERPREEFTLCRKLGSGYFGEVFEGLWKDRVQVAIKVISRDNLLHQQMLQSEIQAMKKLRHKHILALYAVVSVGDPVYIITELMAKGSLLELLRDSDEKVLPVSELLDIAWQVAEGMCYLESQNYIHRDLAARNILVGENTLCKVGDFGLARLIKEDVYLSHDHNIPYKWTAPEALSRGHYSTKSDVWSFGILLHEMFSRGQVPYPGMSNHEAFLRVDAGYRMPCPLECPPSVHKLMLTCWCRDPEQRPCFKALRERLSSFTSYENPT
Chain of ALK tyrosine kinase receptor (Homo sapiens) (Q9UM73 19-1620 limits assumed): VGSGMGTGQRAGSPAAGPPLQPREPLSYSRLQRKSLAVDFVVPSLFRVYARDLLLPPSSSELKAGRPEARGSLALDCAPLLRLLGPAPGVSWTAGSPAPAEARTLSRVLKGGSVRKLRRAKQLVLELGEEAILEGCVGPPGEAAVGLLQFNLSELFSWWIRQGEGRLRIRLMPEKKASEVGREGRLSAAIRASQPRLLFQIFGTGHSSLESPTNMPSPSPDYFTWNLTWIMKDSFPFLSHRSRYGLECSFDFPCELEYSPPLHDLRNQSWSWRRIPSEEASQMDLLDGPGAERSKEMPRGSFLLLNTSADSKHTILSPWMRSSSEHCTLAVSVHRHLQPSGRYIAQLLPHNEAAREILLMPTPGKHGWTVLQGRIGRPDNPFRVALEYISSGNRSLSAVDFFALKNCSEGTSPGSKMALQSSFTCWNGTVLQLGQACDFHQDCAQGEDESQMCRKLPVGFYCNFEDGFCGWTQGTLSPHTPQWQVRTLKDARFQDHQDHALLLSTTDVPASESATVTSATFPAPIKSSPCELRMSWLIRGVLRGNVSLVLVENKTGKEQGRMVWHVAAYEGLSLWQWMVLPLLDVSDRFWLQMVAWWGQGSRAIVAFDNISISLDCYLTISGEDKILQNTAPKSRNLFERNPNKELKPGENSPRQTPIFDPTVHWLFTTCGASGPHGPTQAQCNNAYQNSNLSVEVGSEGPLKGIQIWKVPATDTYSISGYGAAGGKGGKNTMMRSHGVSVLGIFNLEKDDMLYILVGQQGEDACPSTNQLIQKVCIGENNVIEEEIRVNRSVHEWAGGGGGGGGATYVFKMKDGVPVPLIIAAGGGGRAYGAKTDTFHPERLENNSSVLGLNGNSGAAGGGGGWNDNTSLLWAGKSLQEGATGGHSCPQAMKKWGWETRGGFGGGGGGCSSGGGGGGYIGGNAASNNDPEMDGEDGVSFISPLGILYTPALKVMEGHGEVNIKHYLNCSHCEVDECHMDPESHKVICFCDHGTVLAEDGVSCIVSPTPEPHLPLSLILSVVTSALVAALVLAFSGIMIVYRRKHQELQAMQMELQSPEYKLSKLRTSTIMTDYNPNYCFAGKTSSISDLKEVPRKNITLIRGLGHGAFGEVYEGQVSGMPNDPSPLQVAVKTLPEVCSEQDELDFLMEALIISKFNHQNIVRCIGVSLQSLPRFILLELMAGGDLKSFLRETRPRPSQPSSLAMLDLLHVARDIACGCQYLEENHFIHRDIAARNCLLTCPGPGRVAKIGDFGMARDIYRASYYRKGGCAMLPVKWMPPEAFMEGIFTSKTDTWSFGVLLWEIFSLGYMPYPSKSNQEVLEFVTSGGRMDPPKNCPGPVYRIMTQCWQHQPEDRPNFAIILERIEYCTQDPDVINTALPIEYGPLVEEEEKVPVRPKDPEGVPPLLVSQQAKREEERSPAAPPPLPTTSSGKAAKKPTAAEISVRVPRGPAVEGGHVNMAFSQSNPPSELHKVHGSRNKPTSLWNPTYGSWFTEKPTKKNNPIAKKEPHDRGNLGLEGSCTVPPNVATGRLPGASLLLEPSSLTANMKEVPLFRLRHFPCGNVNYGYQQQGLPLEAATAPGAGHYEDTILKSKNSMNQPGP
Chain of Tyrosine-protein kinase Blk (Homo sapiens) (P51451 2-505 limits assumed): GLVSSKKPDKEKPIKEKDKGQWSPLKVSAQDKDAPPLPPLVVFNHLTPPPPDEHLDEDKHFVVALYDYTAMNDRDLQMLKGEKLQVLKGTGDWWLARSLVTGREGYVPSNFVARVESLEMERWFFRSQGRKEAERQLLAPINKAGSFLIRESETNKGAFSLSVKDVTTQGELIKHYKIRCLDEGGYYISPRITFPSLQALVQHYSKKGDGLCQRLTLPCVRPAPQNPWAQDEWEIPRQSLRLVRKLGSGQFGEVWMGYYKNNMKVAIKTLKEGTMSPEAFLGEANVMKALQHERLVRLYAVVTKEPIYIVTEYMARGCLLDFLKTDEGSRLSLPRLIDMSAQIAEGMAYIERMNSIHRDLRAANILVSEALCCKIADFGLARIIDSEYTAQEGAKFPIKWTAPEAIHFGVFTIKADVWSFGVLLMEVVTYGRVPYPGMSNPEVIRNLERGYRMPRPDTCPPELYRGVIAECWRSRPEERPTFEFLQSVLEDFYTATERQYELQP
Chain of Tyrosine-protein kinase ABL2 (Homo sapiens) (P42684 whole entry): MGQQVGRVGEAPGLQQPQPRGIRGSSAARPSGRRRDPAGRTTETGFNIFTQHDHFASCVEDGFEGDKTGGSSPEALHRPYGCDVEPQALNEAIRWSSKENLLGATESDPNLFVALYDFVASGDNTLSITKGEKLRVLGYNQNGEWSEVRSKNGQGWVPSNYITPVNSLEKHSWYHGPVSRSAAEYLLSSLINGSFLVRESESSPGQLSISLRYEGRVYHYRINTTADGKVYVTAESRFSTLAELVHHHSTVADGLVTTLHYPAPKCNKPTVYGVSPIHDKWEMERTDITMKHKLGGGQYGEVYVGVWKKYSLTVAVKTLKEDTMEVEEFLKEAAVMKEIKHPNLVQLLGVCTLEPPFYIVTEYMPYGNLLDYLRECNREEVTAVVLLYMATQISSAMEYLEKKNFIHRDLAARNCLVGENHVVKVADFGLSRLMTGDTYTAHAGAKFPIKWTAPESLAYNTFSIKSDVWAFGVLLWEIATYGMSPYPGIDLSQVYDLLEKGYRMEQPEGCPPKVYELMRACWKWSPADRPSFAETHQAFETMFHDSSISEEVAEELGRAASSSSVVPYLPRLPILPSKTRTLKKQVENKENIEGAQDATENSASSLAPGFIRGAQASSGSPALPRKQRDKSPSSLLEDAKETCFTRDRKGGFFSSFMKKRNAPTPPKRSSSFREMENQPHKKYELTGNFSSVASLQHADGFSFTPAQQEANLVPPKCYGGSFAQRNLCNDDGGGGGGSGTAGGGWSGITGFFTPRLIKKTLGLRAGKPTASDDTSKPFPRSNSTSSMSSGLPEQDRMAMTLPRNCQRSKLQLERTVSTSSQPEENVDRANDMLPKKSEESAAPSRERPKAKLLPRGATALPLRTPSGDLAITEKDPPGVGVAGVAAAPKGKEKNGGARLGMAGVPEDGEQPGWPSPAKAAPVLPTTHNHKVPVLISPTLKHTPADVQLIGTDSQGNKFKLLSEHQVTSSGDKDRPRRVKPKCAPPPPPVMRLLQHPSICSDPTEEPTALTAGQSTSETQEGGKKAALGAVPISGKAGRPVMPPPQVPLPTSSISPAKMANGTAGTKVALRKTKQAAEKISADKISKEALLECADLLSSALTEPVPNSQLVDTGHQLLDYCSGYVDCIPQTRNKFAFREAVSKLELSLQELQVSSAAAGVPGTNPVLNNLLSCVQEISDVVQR

Cc1ccc(NC(=O)c2ccoc2)cc1-c1ccc(C(=O)NCC2CC2)cc1
inhibition [1]: 1.92% | inhibition [2]: 1.38% | inhibition [3]: -0.92% | inhibition [4]: 1.09% | inhibition [5]: 1.49% | inhibition [6]: 1.85% | inhibition [7]: 4.11% | inhibition [8]: 2.28% | inhibition [9]: 2.36% | inhibition [10]: -3.64% | inhibition [11]: -2.93% | inhibition [12]: 1.47% | inhibition [13]: 3.07% | inhibition [14]: 3.34% | inhibition [15]: 1.66% | inhibition [16]: 0.58% | inhibition [17]: 4.58% | inhibition [18]: 0.36% | inhibition [19]: 0.35% | inhibition [20]: 1.61%

CN(c1ccc(NC(=O)Nc2c(Cl)cccc2Cl)cc1)c1ccnc(Nc2cccc(CS(C)(=O)=O)c2)n1
inhibition [1]: 73.2% | inhibition [2]: 19.4% | inhibition [3]: 56.2% | inhibition [4]: 16.9% | inhibition [5]: 53.1% | inhibition [6]: 1.74% | inhibition [7]: 4.6% | inhibition [8]: 25.1% | inhibition [9]: 55.1% | inhibition [10]: 4.33% | inhibition [11]: 28.6% | inhibition [12]: 37.2% | inhibition [13]: 75% | inhibition [14]: 47.1% | inhibition [15]: 73.5% | inhibition [16]: 10.8% | inhibition [17]: 44% | inhibition [18]: 18.8% | inhibition [19]: 26.5% | inhibition [20]: 10.6%

FC(F)(F)c1cccc(Nc2nccc(-c3cnn4nc(-c5ccccc5)ccc34)n2)c1
inhibition [1]: 1.88% | inhibition [2]: -1.1% | inhibition [3]: 3.96% | inhibition [4]: -0.03% | inhibition [5]: 5.59% | inhibition [6]: 1.89% | inhibition [7]: 1.6% | inhibition [8]: 3.3% | inhibition [9]: 3.79% | inhibition [10]: -3.39% | inhibition [11]: -4.33% | inhibition [12]: 0.07% | inhibition [13]: -0.26% | inhibition [14]: 1.76% | inhibition [15]: 0.63% | inhibition [16]: -1.81% | inhibition [17]: 2.26% | inhibition [18]: 0.03% | inhibition [19]: -0.49% | inhibition [20]: 4.19%

COc1cc2ncn(-c3cc(OCc4ccccc4C(F)(F)F)c(C(C)=O)s3)c2cc1OC
inhibition [1]: 4.77% | inhibition [2]: 3.33% | inhibition [3]: 4.29% | inhibition [4]: 5.34% | inhibition [5]: 10.7% | inhibition [6]: 2.65% | inhibition [7]: 3.72% | inhibition [8]: 6.5% | inhibition [9]: 10.4% | inhibition [10]: -3.01% | inhibition [11]: -1.92% | inhibition [12]: 3.79% | inhibition [13]: 4.29% | inhibition [14]: 4.87% | inhibition [15]: 2.58% | inhibition [16]: -3.46% | inhibition [17]: 3.98% | inhibition [18]: 1.17% | inhibition [19]: 1.75% | inhibition [20]: 0.53%

NCc1ccc(-n2c(-c3nonc3N)nc3cnccc32)cc1
inhibition [1]: 0.9% | inhibition [2]: 4.15% | inhibition [3]: 2.66% | inhibition [4]: 4.78% | inhibition [5]: 3.54% | inhibition [6]: 6.31% | inhibition [7]: 17.3% | inhibition [8]: 4.87% | inhibition [9]: 6.75% | inhibition [10]: -7.21% | inhibition [11]: -1.85% | inhibition [12]: 3.21% | inhibition [13]: 4.2% | inhibition [14]: 5.93% | inhibition [15]: 4.77% | inhibition [16]: 5.04% | inhibition [17]: 5.62% | inhibition [18]: -0.77% | inhibition [19]: 0.66% | inhibition [20]: 3.09%

CN(C)CCCNc1nccc(-c2c(-c3ccc(F)cc3)nn3cc(C(F)(F)F)ccc23)n1
inhibition [1]: 2.66% | inhibition [2]: 3.93% | inhibition [3]: 6.04% | inhibition [4]: 2.04% | inhibition [5]: 11.2% | inhibition [6]: -2.64% | inhibition [7]: -0.07% | inhibition [8]: 2.2% | inhibition [9]: 6.34% | inhibition [10]: -2.11% | inhibition [11]: 3.68% | inhibition [12]: -1.5% | inhibition [13]: -0.77% | inhibition [14]: -2.3% | inhibition [15]: 3.77% | inhibition [16]: 2.2% | inhibition [17]: 4.39% | inhibition [18]: -3.09% | inhibition [19]: -2.3% | inhibition [20]: 2.44%

Fc1ccc(-c2nc3n(c2-c2ccncc2)CCS3)cc1
inhibition [1]: 2.55% | inhibition [2]: 3.68% | inhibition [3]: 5.02% | inhibition [4]: -1.35% | inhibition [5]: 3.25% | inhibition [6]: -0.77% | inhibition [7]: 0.29% | inhibition [8]: 0.16% | inhibition [9]: 4.56% | inhibition [10]: -7.95% | inhibition [11]: -3.95% | inhibition [13]: -0.49% | inhibition [14]: 2.02% | inhibition [15]: 4.87% | inhibition [16]: -1.54% | inhibition [17]: 4.07% | inhibition [18]: -2.44% | inhibition [19]: -3.5% | inhibition [20]: 7.37%

COc1cc(Nc2ncc3c(C)nc(-c4cccc(C(F)(F)F)c4)n3n2)cc(OC)c1OC
inhibition [1]: 13.1% | inhibition [2]: 3.77% | inhibition [3]: 16.2% | inhibition [4]: 2.35% | inhibition [5]: 14.6% | inhibition [6]: 2.22% | inhibition [7]: 6.97% | inhibition [8]: 3.85% | inhibition [9]: 13.1% | inhibition [10]: -3.79% | inhibition [11]: -0.36% | inhibition [12]: 3.39% | inhibition [13]: 25.1% | inhibition [14]: -0.78% | inhibition [15]: 11.9% | inhibition [16]: 3.48% | inhibition [17]: 5.36% | inhibition [18]: 2.11% | inhibition [19]: 4.31% | inhibition [20]: 4.48%
